# In PubChem BioAssay AID1645870 (National Center for Advancing Translational Sciences (NCATS), 2021):
# “And” between values parts separate entries of the source, which are not always exact repeats. Equal values may be shown once. The whole screen tested about 59,000 compounds, of which about 1,500 (2.5%) were called active. Roughly 10% stayed inconclusive and do not appear here. Calls follow the shape of the dose curve; as a rule, active = well fitted inhibition curve with a large enough effect; inconclusive = small, poorly fitted or top-dose-only effect; inactive = flat fitted curve, though single readings scatter. What follows is part of a selection rich in actives, with near analogues and random picks from the rest. A structure can be active in one record and inactive in another.
# Biological target: N-terminal Xaa-Pro-Lys N-methyltransferase 1 (Homo sapiens) (UniProt Q9BV86)
# Sequence (Q9BV86 whole entry, looked up): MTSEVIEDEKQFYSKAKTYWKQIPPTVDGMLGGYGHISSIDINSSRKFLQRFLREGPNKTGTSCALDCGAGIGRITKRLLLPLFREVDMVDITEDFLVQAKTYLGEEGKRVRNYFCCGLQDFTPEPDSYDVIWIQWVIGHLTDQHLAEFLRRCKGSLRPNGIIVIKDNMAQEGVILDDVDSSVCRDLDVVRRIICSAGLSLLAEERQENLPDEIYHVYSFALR
# Experiment: Primary qHTS for Inhibitors of N-terminal methyltransferase 1 (NTMT1): MTaseGlo Assay; also: nearly all actives have a fitted effect of over 65% in size
# Conditions: NTMT1 MTase-Glo SAH luminescence, purified enzyme; series mostly up to 114 µM; activity change, negative = inhibition: at the top concentration
# From the text: Assay Submitter (PI): Rong Huang Ph.D.
# Purdue University, West Lafayette, IN 47907
# The N-terminal methytransferase 1 is the first methyltransferase that methylates protein alpha-N-amines and plays an important role in regulating cell mitosis, chromatin interactions and DNA repair. It is observed to be over-expressed in various cancer patient tissues like malignant melanoma and colorectal cancer tissues. Knockdown of NTMT1 in cancer cells causes cell mitotic defects and enhances sensitivity to DNA damaging chemotherapeutics. […] These critical cellular processes in which NTMT1 is implicated, coupled with emerging links to cellular dysfunction, strengthen the inference that NTMT1 is a compelling novel anticancer target. Progress have been made in understanding the molecular properties of NTMT1 and the biological consequences of protein alpha-N-terminal methylation, but there are no specific small molecule probes available for NTMT1 to fully characterize its MTase activity. To address this unmet need, a panel of assay is created and established to enable quantitative high-throughput screening (qHTS) for novel, potent, and selective small molecule NTMT1 inhibitors. Two orthogonal qHTS that use different reagents (ThioGlo vs. MTaseGlo) are developed for primary robotic screening against the NCATS chemical library of more than 400,000 small molecules. Identified inhibitors are reacquired, validated, and further characterized.
# MTaseGlo Assay is a luminescence screen that measure the activity of methyltransferases based on the reaction product S-adenosyl homocysteine (SAH). The substrate SAM is converted to SAH upon enzyme activation. MTase-Glo reagent and detection solution convert SAH to ATP and measure the light from the luciferase reaction.
# Materials: NTMT1 enzyme, substrate SPKRIA, control peptide RCC1-6 is provided by the Huang laboratory.
# SEQUENCE No. (e.g., 1, 2, 3, etc.); […] (e.g., Cells, Incubation, Reagent, etc.); VALUE; DESCRIPTION
# 1; Enzyme; 3 uL; Dispense enzyme mixture (final concentrations of 125 nM NTMT1 and 100 uM SAM) into Greiner 1536-well white / solid bottom assay plate (Greiner Bio One, Monroe, NC).
# 2; Compounds; 23 nL; Compounds and controls were transferred via a Kalypsys Pin Tool (Wako USA) equipped with a 1536-slotted pin array (Wako Automation, Richmond, VA)
# 3; Incubation; 15 min; Incubate at room temperature
# 4; Substrate; 1 uL; Dispense 1 uL of substrate at final concentration of 1 uM. Buffer solution was dispensed in control wells. The assay plate was covered with metal lids.
# 5; Incubation; 30 min; Incubate at room temperature, protected from lights.
# 6; Reagent; 1 uL; Dispensed 5x MTase-Glo detection reagent (R) into the assay plate. The plate was covered with metal lids.
# 7; Incubation; 30 min; Incubate the assay plates at room temperature in the dark to allow for SAH to be converted to ADP.
# 8; Reagent; 5 uL; Dispense 5 uL of 1x MTase-Glo Detection Solution (R) to allow for ADP to be converted to ATP which was then detected with a luciferase reaction.
# 9; Centrifuge; 15 sec; Centrifuge the assay plate for 15 seconds at 1000 RPM.
# 10; Incubation; 30 min; Assay plates were incubation at room temperature in the dark.
# 11; Detection; Luminescence; Plates were read on ViewLux detector (PerkinElmer). Data were normalized to no-enzyme (0% activity) and no-inhibitor (DMSO; 100%) controls, and the resulting percent inhibition data were fitted to a 4-parameter Hill equation using GraphPad Prism.
# Potency is read from the fitted curve at half-maximal effect.
Compound,"activity change, negative = inhibition",Potency
O=C(Nc1ccc2ccccc2c1)Nc1nnc(-c2ccc(O)cc2)s1,2.75% (inactive),–
Cc1ccc(N[S+](=O)([O-])c2cc3c(cc2N[C@@H](C)CO)NC(=O)CC3)cc1N[C@@H](C)CO,-11.2% (inactive),–
O=[S+]([O-])(c1ccc(OC(F)(F)F)cc1)N1CCN([S+](=O)([O-])c2ccc3c(c2)OCCO3)CC1,-8.07% (inactive),–
O=C(NC(c1ccco1)c1cc(Cl)c2cccnc2c1O)c1ccccc1 (stereo not given),18.9% (inactive),–
Cc1ccc2nc3sc(C(=O)NCCc4cccnc4)cc3cc2c1,1.58% [at 57.5 µM] (inactive),–
N#Cc1nc(Nc2cccc(Cl)c2)nc(NC2CCCC2)n1,-4.66% (inactive),–
CC[C@H](Nc1ncnc2nc[nH]c12)c1oc2ccccc2c(=O)c1-c1cccc(F)c1,9.83% (inactive),–
Cc1ccc(-n2ncc3c(NCCCn4ccnc4)ncnc32)cc1Cl,–,44.7 µM (active)
Clc1cccc(-n2ncc3c(NCCc4ccccc4)ncnc32)c1,-0.791% (inactive),–
Cc1ccc(C(=O)Nc2cccc(C(F)(F)F)c2)cc1Nc1nc(-c2cccnc2)nc2c1cnn2C,–,inactive and 21.5 µM (active)
N#CSc1cc(SC#N)c(N)nc1N,–,7.8 µM (active)
COc1cccc(C2c3c(ncn(-c4cccc(Br)c4)c3=N)Oc3ccc4ccccc4c32)c1 (stereo not given),6.03% (inactive),–
COc1ccc(NC(=O)c2cnn3c(C)cc(C)nc23)cc1OC,-0.855% (inactive),–
N#Cc1ccc(N[S+](=O)([O-])c2ccc(Nc3nc(-c4ccccc4)cs3)cc2)cc1,-3.5% (inactive),–
CC(C)=CCC[C@](C)(O[C@@H]1O[C@H](CO[C@@H]2O[C@H](CO)[C@@H](O)[C@H](O)[C@H]2O)[C@@H](O)[C@H](O)[C@H]1O)[C@H]1CC[C@]2(C)[C@@H]1[C@H](O)C[C@@H]1[C@@]3(C)CC[C@H](O[C@@H]4O[C@H](CO)[C@@H](O)[C@H](O)[C@H]4O[C@@H]4O[C@H](CO)[C@@H](O)[C@H](O)[C@H]4O)C(C)(C)[C@@H]3CC[C@]12C,-4.41% [at 57.5 µM] (inactive),–
CCc1ccc(NC(=O)c2cnn3c(C)cc(-c4ccccc4)nc23)cc1,-14.4% (inactive),–
Cn1cnc(CN=C2NC3=C(C(=O)CCC3)C(c3[nH]ncc3Cl)N2)c1 (stereo not given),7.29% (inactive),–
CCOc1ccc(CCNC(=O)c2cc3ccccc3n2Cc2ccc(Cl)c(F)c2)cc1OCC,5.24% (inactive),–
Cc1ccc(Cn2ncc3c4sc(C)cc4n(C)c3c2=O)c(C)c1,11.8% [at 57.5 µM] (inactive),–
O=C(CSc1ncc(CO)n1Cc1ccc(F)cc1)NCc1ccco1,-0.0712% (inactive),–
CCc1ccc(CNC(=O)c2cc3c(=O)n(CC)c4ccccc4c3s2)cc1,-6.25% (inactive),–
OC1CCC(Nc2nc(-c3ccccc3)nc3[nH]ccc23)CC1 (stereo not given),-2.56% [at 57.5 µM] (inactive),–
CC(C)(c1ccc(OCC(O)CO)cc1)c1ccc(OCC(O)CCl)cc1 (stereo not given),4.02% (inactive),–

Compound,"activity change, negative = inhibition",Potency
O=C(NCc1nnc(C(=O)Nc2ccc(C(F)(F)F)cc2Cl)o1)c1ccccc1,2.02% (inactive),–
O=C1CCCC2=C1C(c1[nH]ncc1Cl)N=C(Nc1nc3ccc(F)cc3o1)N2 (stereo not given),2.12% (inactive),–
CCn1c(=O)c2cc(C(=O)NCCc3ccc(Cl)cc3)sc2c2ccccc21,4.04% (inactive),–
CCOC(=O)c1scc(-c2ccccc2)c1S(=O)(=O)Nc1ccccc1F,0.149% (inactive),–
O=C(Cc1ccccc1)Nc1sc2c(c1C(=O)Nc1ccc(Br)cc1)CCC2,12.1% (inactive),–
COc1ccc(C2Nc3ccccc3C(=O)N2Cc2cccs2)cc1COc1c(C)cccc1C (stereo not given),9.71% (inactive),–
O=C(C[C@H]1CC[C@@H](C(=O)Nc2ccc(S(=O)(=O)Nc3nccs3)cc2)C1)c1ccccc1,-12.4% (inactive),–
Cc1ccc(C)c(N2CCN(CCCNC(=O)Nc3ccc(Cl)cc3)CC2)c1,-18.2% (inactive),–
Cc1cc(Nc2cc(C)c(C#N)c(NC(C)CCCC(C)(C)O)n2)n[nH]1 (stereo not given),-16.6% (inactive),–
Cc1cccc(N2CCN(c3ccc(C(=O)O)cc3NC(=O)c3ccccc3F)CC2C)c1 (stereo not given),–,70.8 µM (active)
CC(C)c1ccccc1SC1=NS(=O)(=O)c2ccccc21,-1.75% (inactive),–
Cc1cc(C2N=C(Nc3nc4ccccc4o3)NC3=C2C(=O)CCC3)n[nH]1 (stereo not given),-1.79% (inactive),–
NNc1nnc(NN)c2ccccc12,–,22.4 µM (active)
Cc1cccc(C(=O)Nc2ccc(S(=O)(=O)N3CCCCC3c3cccnc3)cc2)c1 (stereo not given),-6.08% (inactive),–
N#CN1CCC(NS(=O)(=O)c2cccc(F)c2)C1 (stereo not given),0.651% [at 57.5 µM] (inactive),–
NC(=O)C1CCN(c2ncc(-c3ccc(Cl)cc3)s2)CC1,4.39% (inactive),–
Cc1cc(C(=O)Nc2cccc(C(F)(F)F)c2)c2c(C)nn(-c3cccc(F)c3)c2n1,-2.97% (inactive),–
Cc1[nH]c(/C=C2\C(=O)Nc3ccc(S(=O)(=O)Cc4c(Cl)cccc4Cl)cc32)c(C)c1C(=O)N1CCC[C@@H]1CN1CCCC1,–,11.2 µM (active)
Cc1ccc(N2CCN(C(=S)Nc3cc(C)ccn3)CC2)cc1,–,79.4 µM (active)
O=C(OC/C=C/CSc1nnc(-c2cccc3ccccc23)o1)c1ccc(F)cc1,10.4% (inactive),–
CCOc1ccc(NC(=O)c2c(NCc3cccc(OC)c3OC)sc3c2CCC3)cc1,-2% (inactive),–
Cc1ccc(C)c(NC(=O)Cn2ccn(-c3ccc(F)cc3)c(=O)c2=O)c1,-3.87% (inactive),–
